The list is not random: actives were taken first. Their share in the collection is about 2.2%.
IEC-6 cytotox = IEC-6 cytotoxicity, counter-screen for KLF5 inhibitors; luminescence viability; inhibition, % at 5 µM; actives 0.78% (n = 290,000); AID 1825; in the data active means inhibition above about 22%
APP transl inh = APP translation inhibition; inhibition, % at 2 µM; actives 0.82% (n = 190,000); SH-SY5Y APP 5'UTR-luciferase reporter, luminescence;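 active means inhibition above a set limit, derived from the sample mean plus 3 SD, cut at about 45% in these data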
KLF5 inhibitor = inhibitors of KLF5 expression. inhibition, % at 5 µM. actives 0.23% (n = 290,000). DLD-1 KLF5 promoter-luciferase reporter, luminescence. AID 1700;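 active means inhibition above a per-plate limit of that plate's mean compound inhibition plus 3 SD, cut at about 60% in these data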;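 further: higher means less KLF5 promoter-driven luciferase light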
aSyn 5UTR inh = 5' untranslated region of α-synuclein, MLPCN primary screen | alpha-synuclein 5'UTR reporter, inhibitor activity | inhibition, % (tested at 7.5 µM) | actives 0.82% (n = 300,000) | AID 1813; in the data active means inhibition above about 60%;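 further: H4 neuroglioblastoma cells stably carrying SNCA 5'UTR luciferase fusion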
BaF3 parental = parental Ba/F3 viability inhibition as JAK2V617F counter-screen. actives 1.1% (n = 220,000). CellTiter-Glo ATP luminescence. inhibition, % at 5.6 µM;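 active means inhibition above a per-campaign cutoff, the mean inhibition of all tested compounds plus 3 SD, cut at about 27% in these data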
Ba/F3 V617F tox = loss of viability in JAK2V617F-driven Ba/F3 cells. actives 1.1% (n = 220,000). inhibition, % at 5.6 µM. Ba/F3 EpoR-JAK2V617F viability, ATP luminescence;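 active means inhibition above the campaign mean plus 3 SD over all tested compounds, cut at about 24% in these data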;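 further: cytokine-independent growth of Ba/F3 cells driven by EpoR plus mutant JAK2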
Numbers stand for hits; . = inactive; / = no result shown.

SMILES	IEC-6 cytotox	APP transl inh	KLF5 inhibitor	aSyn 5UTR inh	BaF3 parental	Ba/F3 V617F tox
CCn1c(SCC(=O)Nc2ccc(Br)cn2)nnc1C1CC1	.	/	.	.	/	/
CCNc1nc2c(c(=O)n(C)c(=O)n2C)n1Cc1ccc(Cl)cc1	.	/	.	.	/	/
C=C1C(=O)[C@@]23[C@H](O)C[C@@H]4C(C)(C)CC[C@H](O)[C@]4(C)[C@@H]2C[C@H](O)[C@@H]1[C@H]3O	.	.	.	.	73	62
O=C(CN1CCN(S(=O)(=O)c2ccccc2)CC1)NCCc1ccccc1	.	/	.	.	/	/
CCN(CC)CCN(C(=O)c1cc2c(ccc3ccccc32)oc1=O)c1nc2cc3c(cc2s1)OCCO3	.	/	.	78.2	/	/
Cc1cc(C)c(C#N)c(N2CCN(c3ccc(F)cc3)CC2)n1	.	/	.	.	/	/
Cc1cc(NC(=O)c2nn(C)c(C)c2Br)no1	.	/	.	.	/	/
Cc1ccc(OCC(=O)Nc2cccc(S(=O)(=O)N3CCCCCC3)c2)cc1C	/	/	/	.	/	/
CC(=O)c1ccccc1OCCOCCOCCOc1ccccc1C(C)=O	.	.	.	67	.	.
COC(=O)C(Cc1ccc(OC(=O)c2ccc(Cl)cc2)cc1)N1Cc2ccccc2C1=O (stereo not given)	.	.	.	.	96	.
O=C(/C=C/c1ccccc1)Nc1nc(-c2ccncc2)cs1	.	.	.	.	43	39
CCOc1cc(/C=C2\SC(=Nc3ccc(CC)cc3)NC2=O)ccc1OCC(=O)O	.	/	.	.	/	/
N#C/C(=C\c1ccc(OCc2ccc(C(=O)O)cc2)cc1)C(=O)N1CCOCC1	.	56	.	93	.	.
O=C(NCc1cnn(-c2ccc(F)cc2)c1)C1CCC(=O)N(C2CC2)C1 (stereo not given)	.	/	.	.	/	/
Cc1nn(-c2ccccc2Cl)c(Cl)c1/C=N/Nc1nc2ccccc2s1	.	.	.	69	.	.
O=C(Cn1ncc(Cl)c(Cl)c1=O)N1CCN(Cc2ccccc2)CC1	.	90	.	.	.	.
N#Cc1c(N)n(C2CCCCC2)c2nc3ccccc3nc12	.	.	.	62.2	.	.
COC(=O)c1ccc2nc(Nc3nc4c(F)cc(F)cc4s3)sc2c1	.	.	91.8	.	.	.
CCCCOc1ccc(NC(=O)C(=O)NCCCn2ccnc2)cc1	.	.	.	66.1	.	.
O=C(c1ccco1)N1CCN(C(=S)Nc2ccc(Br)cc2Cl)CC1	.	/	.	.	/	/
C=CC[N+]1(CC#Cc2ccccc2)CCCC1	.	.	.	.	56	46
C#CC(=O)N(c1cccc(OC)c1)C(C(=O)NC1CCCC1)c1cccs1 (stereo not given)	99.7	.	.	92.3	79.7	101.3
CC1=NN(c2ccc(C)c(C)c2)C(=O)/C1=C\C=C\c1ccc([N+](=O)[O-])o1	.	95	.	78	.	.
O=Cc1cc(-c2ccccc2)[nH]c1-c1ccccc1	.	/	.	.	/	/
CCCN1CCC(NC(=O)Cc2ccc(C)cc2)CC1	.	/	.	.	/	/
SMILES	IEC-6 cytotox	APP transl inh	KLF5 inhibitor	aSyn 5UTR inh	BaF3 parental	Ba/F3 V617F tox
CCOc1ccc(CCN2C(=O)C(=O)N([C@H](CCCN(C)Cc3ccccc3)CNCc3ccccc3)C[C@@H]2C(C)C)cc1	/	/	/	.	/	/
Cc1ccccc1Cn1cc(NC(=O)c2noc(C(C)C)c2[N+](=O)[O-])cn1	.	/	.	106.1	/	/
O=C(c1cc([N+](=O)[O-])ccc1N1CCOCC1)N1CCN(c2ccc([N+](=O)[O-])cc2)CC1	/	/	/	.	/	/
CCn1c(=N)c(C(=O)NC)cc2c(=O)n3cccc(C)c3nc21	/	.	/	/	/	/
CCOC(=O)C1CCCCN1S(=O)(=O)c1cc2c(cc1C)NC(=O)CO2 (stereo not given)	.	/	.	.	/	/
CC(=O)N1c2ccc(S(=O)(=O)NCCC(=O)N3CCC(C)CC3)cc2CC1C (stereo not given)	.	/	.	.	/	/
O=[N+]([O-])c1ccc(-c2nc(C(Cl)Cl)c3ccccc3n2)cc1	.	/	.	129	.	.
COc1ccc(NC(=O)C(NC(=O)c2ccccc2)C(C)C)cc1 (stereo not given)	.	.	.	.	.	.
COc1ccc(C2c3ccc4ccccc4c3Oc3ncn(CCN4CCOCC4)c(=N)c32)cc1OC (stereo not given)	.	/	.	105.4	.	.
c1ccc(Cn2c(-c3ccccc3)c[n+]3c2SCCC3)cc1	.	/	.	.	63	73
O=[N+]([O-])c1cccc(-c2cc3cccc[n+]3cc2-c2cccc([N+](=O)[O-])c2)c1	.	.	.	.	.	.
CCOc1ccc2c(c1)C(C)=CC(C)(C)N2C(=O)Nc1ccccc1F	.	.	.	.	.	.
O=S(=O)(Nc1nc2ccccc2nc1N1CCc2ccccc2C1)c1ccc(Br)cc1	.	.	.	/	.	.
CN(Cc1ccc(Cl)c(Cl)c1)C(=O)CN1C(=O)NC2(CCCC2)C1=O	/	/	/	.	/	/
Cc1cc(N2CCN(c3nc(-c4ccc([N+](=O)[O-])cc4)cs3)CC2)c2ccccc2n1	.	.	.	66	.	.
C=CCNC(=O)COC(=O)C1CCN(S(=O)(=O)c2ccc3c(c2)OCCO3)CC1	.	/	.	.	/	/
CS(=O)(=O)N1CCC(C(=O)Nc2c(F)cccc2F)CC1	.	.	.	.	70	.
O=C(NCc1cccs1)c1nc2c(nnn2Cc2ccccc2Cl)c(=O)[nH]1	.	.	.	77.0	.	.
Cc1ccc(C(C)C)c(OCc2nn(CC(=O)c3ccc(OC(F)F)cc3)c3[n+]2CCCCC3)c1	.	.	.	.	30.2	48.5
CC1CCCCN1S(=O)(=O)c1ccc(C(=O)N(CCCN(C)C)c2nc3ccc(Br)cc3s2)cc1 (stereo not given)	.	/	.	67	/	/
Cc1ccc(NC(=O)Cn2c(=O)c3cccn3c3ccccc32)cc1	.	/	.	.	/	/
COc1ccc(OC)c(N2C(=NC(=O)C3CCCCC3)SC3CS(=O)(=O)CC32)c1 (stereo not given)	.	/	.	.	/	/
Cc1ccc2c(c1)C=CC(C)N2C(=O)c1ccccc1 (stereo not given)	.	.	.	.	.	.
CCN1CCN(CCC(=O)Nc2cc(OC)cc(OC)c2)CC1	.	/	.	.	/	/
CC1CCN(Cc2c(C(=O)N/N=C/c3ccc(C(C)(C)C)cc3)nnn2-c2nonc2N)CC1	.	/	.	64	/	/
SMILES	IEC-6 cytotox	APP transl inh	KLF5 inhibitor	aSyn 5UTR inh	BaF3 parental	Ba/F3 V617F tox
Cc1ccc(NC(=O)c2cc(C)n(-c3ccccc3)c2C)cc1	.	.	.	106	.	.
COCCn1c(C)cc(C(=O)CSc2nnc(C)s2)c1C	.	.	.	100	.	.
Cc1cccc(Cc2nnc(CCC(=O)N(CC3CC3)CC3CCCO3)o2)c1 (stereo not given)	.	.	.	.	.	.
Oc1ccc(/C=N/N=C(c2ccccc2)c2ccccc2)c(O)c1O	.	48.7	.	/	.	.
CCN(CC)c1ccc2cc(C(C)=O)c(=O)oc2c1	.	.	.	.	.	.
OC(Cn1ccnc1)c1ccc(Cl)cc1Cl (stereo not given)	.	.	.	.	.	.
COc1cccc2c1C(=O)c1c(O)c3c(c(O)c1C2=O)C[C@](O)(C(C)=O)C[C@H]3O[C@@H]1C[C@@H](N)[C@@H](O)[C@@H](C)O1	/	/	/	111.2	/	/
CC(C)(C)CC(=O)Nc1cc2c3c(c1)CCC(=O)N3CCC2	.	/	.	.	/	/
N#Cc1sc2nc(N3CCCCC3)c3c(c2c1N)CCCC3	.	.	.	.	.	.
